Assay results published in the supplement of paper PMC10849652.
Targets with a hit are over-represented here; the source holds about 8,800 in all. About 0.5% of all pairs of compound and target were hits. Values without a mark were called inactive.

Key:
Assay in all cases: log2 fold change, soluble protein after heating vs DMSO (PISA); higher = thermal stabilisation; K562 lysate, 10 uM; active = over 0.2 and 3.5 SD of the protein, either way, in both replicates (recomputed)
vemurafenib = compound: CCCS(=O)(=O)Nc1ccc(F)c(C(=O)c2c[nH]c3ncc(-c4ccc(Cl)cc4)cc23)c1F [vemurafenib]
Summary of the method: (§1)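 Soluble protein was defined as the supernatant remaining after 21,000xg for 90 min, following pooling of heated aliquots and adjustment to 0.5% NP-40 at 4°C. Before that, crude K562 extract at 1 mg/mL protein in PBS pH 7.4 with 1 mM MgCl2 was treated with 10 μM compound for 30 min and heated for 3 min across 48°C-58°C. Quantification used TMTpro 16plex LC-MS/MS with channel sums equalised, and values are log-two fold changes in thermal stability relative to solvent controls from duplicates.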

[1] = compound: CCCS(=O)(=O)Nc1ccc(F)c(C(=O)c2c[nH]c3ncc(Cl)cc23)c1F
Summary of the method: as §1

barasertib = compound: CCN(CCCOc1ccc2c(Nc3cc(CC(=O)Nc4cccc(F)c4)[nH]n3)ncnc2c1)CCOP(=O)(O)O [barasertib]
Summary of the method: as §1

[2] = compound: CC[C@@H]1C(=O)N(C)c2cnc(Nc3ccc(C(=O)NC4CCN(C)CC4)cc3OC)nc2N1C1CCCC1
Summary of the method: as §1

volasertib = compound: CC[C@@H]1C(=O)N(C)c2cnc(Nc3ccc(C(=O)N[C@H]4CC[C@H](N5CCN(CC6CC6)CC5)CC4)cc3OC)nc2N1C(C)C [volasertib]
Summary of the method: as §1

[3] = compound: CCn1c(C(=O)N(C2CC2)C2CC2)cc2c3c(ncn3C)c(Nc3cc(C)n(C)n3)nc21
Summary of the method: as §1

[4] = compound: CCn1cc(-c2ccnc3[nH]c(-c4cccc(CN(C)C)c4)cc23)c(-c2ccc(NC(=O)N(C)C)cc2)n1
Summary of the method: as §1

[5] = compound: CN1CCC(CNc2ccc3ncc(-c4cccc(OC(F)(F)F)c4)n3n2)CC1
Summary of the method: as §1

saracatinib = compound: CN1CCN(CCOc2cc(OC3CCOCC3)c3c(Nc4c(Cl)ccc5c4OCO5)ncnc3c2)CC1 [saracatinib]
Summary of the method: as §1

sotrastaurin = compound: CN1CCN(c2nc(C3=C(c4c[nH]c5ccccc45)C(=O)NC3=O)c3ccccc3n2)CC1 [sotrastaurin]
Summary of the method: as §1

alvocidib = compound: CN1CC[C@H](c2c(O)cc(O)c3c(=O)cc(-c4ccccc4Cl)oc23)[C@H](O)C1 [alvocidib]
Summary of the method: as §1

Tubastatin A = compound: CN1CCc2c(c3ccccc3n2Cc2ccc(C(=O)NO)cc2)C1 [Tubastatin A]
Summary of the method: as §1

[6] = compound: CNC(=O)C1=CC=CC=C1NC2=NC(=NC=C2Cl)NC3=C(C=C(C=C3)N4CCOCC4)OC
Summary of the method: as §1

defactinib = compound: CNC(=O)c1ccc(Nc2ncc(C(F)(F)F)c(NCc3nccnc3N(C)S(C)(=O)=O)n2)cc1 [defactinib]
Summary of the method: as §1

[7] = compound: CNc1nc(-c2ccc3c(N)n[nH]c3c2)cc(N2C[C@@H](C(=O)NC3CCCCC3)CC[C@H]2C)n1
Summary of the method: as §1

encorafenib = compound: COC(=O)N[C@@H](C)CNc1nccc(-c2cn(C(C)C)nc2-c2cc(Cl)cc(NS(C)(=O)=O)c2F)n1 [encorafenib]
Summary of the method: as §1

[8] = compound: COC(=O)[C@H](CCSC)NC(=O)C1=C(C=C(C=C1)NC[C@H](CS)N)C2=CC=CC=C2
Summary of the method: as §1

alisertib = compound: COc1cc(Nc2ncc3c(n2)-c2ccc(Cl)cc2C(c2c(F)cccc2OC)=NC3)ccc1C(=O)O [alisertib]
Summary of the method: as §1

[9] = compound: COc1cc2nc(-c3cc(F)ccc3O)nc(N[C@@H]3CNC[C@H]3C(C)(C)O)c2cc1OC
Summary of the method: as §1

gefitinib = compound: COc1cc2ncnc(Nc3ccc(F)c(Cl)c3)c2cc1OCCCN1CCOCC1 [gefitinib]
Summary of the method: as §1

Chain of UniProt Q9GZT9 (Q9GZT9 whole entry, looked up): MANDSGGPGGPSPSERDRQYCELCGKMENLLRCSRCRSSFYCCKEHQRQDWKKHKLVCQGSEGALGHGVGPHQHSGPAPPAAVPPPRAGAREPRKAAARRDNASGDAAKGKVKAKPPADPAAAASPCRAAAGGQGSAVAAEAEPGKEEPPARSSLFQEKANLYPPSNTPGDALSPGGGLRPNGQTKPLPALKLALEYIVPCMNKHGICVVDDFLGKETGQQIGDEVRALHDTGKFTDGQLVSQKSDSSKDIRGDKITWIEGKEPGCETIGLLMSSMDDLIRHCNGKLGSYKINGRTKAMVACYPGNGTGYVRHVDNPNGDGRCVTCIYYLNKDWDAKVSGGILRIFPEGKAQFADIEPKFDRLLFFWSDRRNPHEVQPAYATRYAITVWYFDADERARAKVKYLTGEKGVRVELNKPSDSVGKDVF
Chain of UniProt P57772 (P57772 whole entry, looked up): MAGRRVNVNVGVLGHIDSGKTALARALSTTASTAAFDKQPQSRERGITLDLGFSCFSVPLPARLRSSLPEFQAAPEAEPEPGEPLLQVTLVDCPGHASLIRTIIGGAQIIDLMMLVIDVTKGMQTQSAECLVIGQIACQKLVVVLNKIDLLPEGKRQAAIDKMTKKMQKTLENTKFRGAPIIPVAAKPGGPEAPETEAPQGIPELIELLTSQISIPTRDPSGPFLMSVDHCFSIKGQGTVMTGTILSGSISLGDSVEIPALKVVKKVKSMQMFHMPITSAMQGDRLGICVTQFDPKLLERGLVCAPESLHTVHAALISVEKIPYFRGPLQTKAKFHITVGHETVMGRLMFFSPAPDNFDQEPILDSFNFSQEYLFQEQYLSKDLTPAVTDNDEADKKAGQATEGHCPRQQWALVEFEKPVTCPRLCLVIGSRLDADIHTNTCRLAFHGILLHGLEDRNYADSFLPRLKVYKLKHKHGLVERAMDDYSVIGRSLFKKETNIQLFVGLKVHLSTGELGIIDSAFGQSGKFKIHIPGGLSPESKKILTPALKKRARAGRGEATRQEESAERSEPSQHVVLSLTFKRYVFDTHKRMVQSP
Chain of UniProt Q6P2E9 (Q6P2E9 whole entry, looked up): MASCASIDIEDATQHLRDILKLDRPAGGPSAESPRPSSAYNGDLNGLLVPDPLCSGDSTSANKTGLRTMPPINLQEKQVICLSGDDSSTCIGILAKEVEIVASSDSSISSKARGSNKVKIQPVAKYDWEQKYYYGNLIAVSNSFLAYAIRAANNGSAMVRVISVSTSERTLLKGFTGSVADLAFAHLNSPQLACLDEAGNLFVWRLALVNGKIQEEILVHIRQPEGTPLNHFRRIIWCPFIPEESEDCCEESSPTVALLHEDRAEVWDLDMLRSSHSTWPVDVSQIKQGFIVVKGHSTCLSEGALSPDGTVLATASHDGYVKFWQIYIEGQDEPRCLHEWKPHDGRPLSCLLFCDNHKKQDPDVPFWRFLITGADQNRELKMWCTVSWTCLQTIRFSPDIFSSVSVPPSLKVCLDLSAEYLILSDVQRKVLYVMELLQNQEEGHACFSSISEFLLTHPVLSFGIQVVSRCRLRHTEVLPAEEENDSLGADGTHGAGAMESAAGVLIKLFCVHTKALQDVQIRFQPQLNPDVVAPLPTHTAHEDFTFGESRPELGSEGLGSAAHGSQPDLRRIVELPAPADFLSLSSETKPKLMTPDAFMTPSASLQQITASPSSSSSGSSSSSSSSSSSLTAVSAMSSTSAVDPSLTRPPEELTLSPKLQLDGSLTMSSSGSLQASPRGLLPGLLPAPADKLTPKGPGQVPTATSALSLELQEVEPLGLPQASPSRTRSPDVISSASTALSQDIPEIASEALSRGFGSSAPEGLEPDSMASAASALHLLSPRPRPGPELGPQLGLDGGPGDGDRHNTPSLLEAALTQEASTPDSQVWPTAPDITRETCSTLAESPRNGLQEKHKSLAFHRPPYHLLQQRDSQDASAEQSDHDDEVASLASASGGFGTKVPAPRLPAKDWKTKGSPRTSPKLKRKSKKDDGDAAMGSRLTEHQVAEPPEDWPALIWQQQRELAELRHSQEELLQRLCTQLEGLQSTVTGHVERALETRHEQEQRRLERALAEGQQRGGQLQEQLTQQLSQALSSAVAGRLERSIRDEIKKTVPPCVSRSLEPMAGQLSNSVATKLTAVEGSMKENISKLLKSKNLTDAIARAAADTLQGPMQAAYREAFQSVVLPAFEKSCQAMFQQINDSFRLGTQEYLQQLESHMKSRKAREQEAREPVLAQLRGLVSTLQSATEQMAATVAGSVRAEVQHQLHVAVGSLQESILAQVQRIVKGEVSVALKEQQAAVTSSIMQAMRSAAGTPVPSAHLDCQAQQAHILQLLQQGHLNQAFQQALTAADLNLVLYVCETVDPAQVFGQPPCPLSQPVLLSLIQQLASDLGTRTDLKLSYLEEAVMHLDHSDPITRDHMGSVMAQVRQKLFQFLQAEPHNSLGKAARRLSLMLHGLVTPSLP
Chain of UniProt Q6PIW4 (Q6PIW4 whole entry, looked up): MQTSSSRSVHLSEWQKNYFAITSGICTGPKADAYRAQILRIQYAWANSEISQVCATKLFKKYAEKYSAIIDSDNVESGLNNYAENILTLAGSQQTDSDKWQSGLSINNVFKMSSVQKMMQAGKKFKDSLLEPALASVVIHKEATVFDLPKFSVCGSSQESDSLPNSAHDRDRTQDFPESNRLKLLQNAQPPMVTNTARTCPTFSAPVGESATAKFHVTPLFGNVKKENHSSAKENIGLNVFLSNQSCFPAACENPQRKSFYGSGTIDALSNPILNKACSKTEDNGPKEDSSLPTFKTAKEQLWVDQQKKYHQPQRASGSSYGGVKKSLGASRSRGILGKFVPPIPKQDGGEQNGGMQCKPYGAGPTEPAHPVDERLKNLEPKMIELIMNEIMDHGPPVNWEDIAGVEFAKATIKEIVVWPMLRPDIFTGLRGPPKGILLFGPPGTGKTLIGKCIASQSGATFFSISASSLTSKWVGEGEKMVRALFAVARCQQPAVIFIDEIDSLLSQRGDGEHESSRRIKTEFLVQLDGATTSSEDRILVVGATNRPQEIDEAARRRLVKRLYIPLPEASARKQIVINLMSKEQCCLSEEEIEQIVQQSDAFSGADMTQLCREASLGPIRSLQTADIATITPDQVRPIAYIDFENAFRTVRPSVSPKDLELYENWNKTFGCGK
Chain of UniProt P60981 (P60981 whole entry, looked up): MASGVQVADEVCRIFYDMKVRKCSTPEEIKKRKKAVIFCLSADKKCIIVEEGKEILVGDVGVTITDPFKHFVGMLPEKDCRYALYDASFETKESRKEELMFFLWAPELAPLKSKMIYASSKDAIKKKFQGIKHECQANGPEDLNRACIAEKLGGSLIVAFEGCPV
Chain of UniProt Q13347 (Q13347 whole entry, looked up): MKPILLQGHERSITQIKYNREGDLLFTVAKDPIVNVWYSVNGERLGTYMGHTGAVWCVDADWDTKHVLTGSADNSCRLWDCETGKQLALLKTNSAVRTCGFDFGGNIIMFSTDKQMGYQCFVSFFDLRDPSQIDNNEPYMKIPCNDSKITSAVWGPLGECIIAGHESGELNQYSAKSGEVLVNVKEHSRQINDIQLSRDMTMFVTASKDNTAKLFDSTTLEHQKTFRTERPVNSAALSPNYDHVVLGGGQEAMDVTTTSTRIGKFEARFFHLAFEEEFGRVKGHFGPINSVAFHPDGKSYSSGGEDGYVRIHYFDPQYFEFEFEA
Chain of UniProt Q96RT1 (Q96RT1 whole entry, looked up): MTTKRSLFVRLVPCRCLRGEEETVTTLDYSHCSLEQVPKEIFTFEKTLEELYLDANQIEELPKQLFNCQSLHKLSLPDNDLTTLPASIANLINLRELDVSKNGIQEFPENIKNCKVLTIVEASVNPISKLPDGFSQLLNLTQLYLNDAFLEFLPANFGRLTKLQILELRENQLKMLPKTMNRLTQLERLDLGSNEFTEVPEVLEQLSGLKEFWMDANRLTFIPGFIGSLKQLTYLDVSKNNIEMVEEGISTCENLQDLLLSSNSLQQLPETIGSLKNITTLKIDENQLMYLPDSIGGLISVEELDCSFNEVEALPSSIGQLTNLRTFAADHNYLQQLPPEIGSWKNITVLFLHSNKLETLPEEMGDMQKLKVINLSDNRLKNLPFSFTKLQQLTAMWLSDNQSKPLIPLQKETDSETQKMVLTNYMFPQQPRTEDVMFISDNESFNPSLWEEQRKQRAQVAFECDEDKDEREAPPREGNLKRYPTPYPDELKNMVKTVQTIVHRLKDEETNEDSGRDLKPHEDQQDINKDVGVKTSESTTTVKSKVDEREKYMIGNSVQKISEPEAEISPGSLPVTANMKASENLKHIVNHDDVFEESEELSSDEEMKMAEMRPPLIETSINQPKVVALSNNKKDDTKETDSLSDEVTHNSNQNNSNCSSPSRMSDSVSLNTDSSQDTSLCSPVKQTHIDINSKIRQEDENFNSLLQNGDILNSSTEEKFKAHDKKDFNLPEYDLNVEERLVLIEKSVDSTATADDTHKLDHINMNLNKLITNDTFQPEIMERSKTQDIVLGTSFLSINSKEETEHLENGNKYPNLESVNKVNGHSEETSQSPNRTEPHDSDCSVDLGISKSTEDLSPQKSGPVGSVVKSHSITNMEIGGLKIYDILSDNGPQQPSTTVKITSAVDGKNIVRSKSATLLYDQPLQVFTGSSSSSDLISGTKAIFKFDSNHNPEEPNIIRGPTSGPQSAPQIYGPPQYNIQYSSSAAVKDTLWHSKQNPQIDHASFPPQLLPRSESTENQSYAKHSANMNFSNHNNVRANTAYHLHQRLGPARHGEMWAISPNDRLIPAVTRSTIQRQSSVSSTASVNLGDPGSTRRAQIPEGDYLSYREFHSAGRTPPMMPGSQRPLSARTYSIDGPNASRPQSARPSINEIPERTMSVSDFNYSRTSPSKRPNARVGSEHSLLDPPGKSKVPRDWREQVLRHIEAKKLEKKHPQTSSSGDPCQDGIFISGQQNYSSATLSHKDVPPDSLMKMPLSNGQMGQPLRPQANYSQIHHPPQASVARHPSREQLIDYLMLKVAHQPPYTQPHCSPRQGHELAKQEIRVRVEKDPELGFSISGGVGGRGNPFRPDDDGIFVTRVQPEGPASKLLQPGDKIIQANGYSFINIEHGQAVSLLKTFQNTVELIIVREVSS

Row | Target | log2 fold change (vemurafenib) | log2 fold change [1] | log2 fold change (barasertib) | log2 fold change [2] | log2 fold change (volasertib) | log2 fold change [3] | log2 fold change [4] | log2 fold change [5] | log2 fold change (saracatinib) | log2 fold change (sotrastaurin) | log2 fold change (alvocidib) | log2 fold change (Tubastatin A) | log2 fold change [6] | log2 fold change (defactinib) | log2 fold change [7] | log2 fold change (encorafenib) | log2 fold change [8] | log2 fold change (alisertib) | log2 fold change [9] | log2 fold change (gefitinib)
1 | FIBP (UniProt O43427) | -0.011 | 0.041 | 0.105 | -0.236 (active) | -0.013 | -0.001 | -0.028 | -0.021 | 0.039 | 0.008 | 0.03 | 0.003 | 0.05 | 0.1 | -0.079 | 0.036 | 0.094 | 0.012 | 0.002 | -0.005
2 | DSTN (UniProt P60981) | -0.006 | -0.002 | -0.005 | -0.015 | -0.013 | 0.015 | 0.025 | 0.035 | -0.005 | -0.011 | -0.011 | -0.089 | 0.015 | 0.002 | -0.072 | -0.011 | -0.071 | -0.013 | -0.02 | -0.043
3 | FIGNL1 (UniProt Q6PIW4) | -0.012 | 0.042 | 0.03 | -0.063 | -0.047 | 0.027 | -0.108 | 0.036 | 0.006 | -0.015 | -0.018 | -0.189 | 0.014 | 0.05 | -0.018 | 0.041 | 0.069 | -0.003 | 0.005 | 0.01
4 | EXOC4 (UniProt Q96A65) | 0.079 | 0.01 | 0.055 | -0.06 | -0.055 | 0.025 | 0.022 | -0.079 | 0.006 | 0.018 | 0.03 | -0.073 | -0.053 | 0.039 | -0.084 | 0.022 | 0.078 | 0.009 | 0.008 | -0.035
5 | ERBIN isoform 8 (UniProt Q96RT1) | 0.038 | 0.015 | -0.004 | 0.068 | -0.013 | 0.338 (active) | -0.028 | 0.1 | -0.001 | 0.032 | -0.01 | 0.031 | 0.025 | -0.031 | -0.028 | 0.013 | -0.029 | -0.028 | -0.001 | 0.03
6 | EIF3I (UniProt Q13347) | 0.017 | 0.025 | 0.017 | -0.113 | -0.078 | 0.011 | -0.034 | -0.03 | -0.008 | 0.027 | 0.034 | -0.126 | 0.01 | 0.002 | -0.043 | -0.018 | 0.156 | 0.003 | 0.009 | -0.03
7 | DTYMK (UniProt P23919) | -0.008 | 0.042 | 0.022 | -0.062 | 0.006 | 0.059 | 0.011 | -0.032 | 0.011 | -0.033 | 0.037 | -0.095 | 0.01 | -0.006 | 0.04 | -0.061 | 0.283 (active) | 0.009 | -0.007 | -0.011
8 | EEFSEC (UniProt P57772) | 0.031 | 0.024 | 0.031 | -0.067 | -0.035 | -0.012 | -0.073 | 0.009 | -0.015 | -0.016 | -0.008 | -0.157 | 0.019 | 0.036 | -0.017 | 0.018 | 0.098 | 0.019 | 0 | -0.012
9 | EGLN1 (UniProt Q9GZT9) | -0.052 | -0.041 | -0.025 | -0.078 | -0.076 | 0.007 | 0.019 | -0.001 | 0.029 | 0.034 | -0.017 | -0.088 | 0.025 | 0.033 | -0.026 | 0 | 0.091 | 0.009 | 0.022 | -0.003
10 | FAM118A (UniProt Q9NWS6) | -0.013 | 0.011 | 0.018 | -0.017 | -0.009 | -0.031 | -0.135 | 0.077 | 0.063 | 0.025 | 0.006 | -0.153 | 0.077 | -0.007 | 0.002 | -0.017 | 0.002 | 0.008 | 0.03 | 0.003
11 | ERLIN2 (UniProt O94905) | -0.003 | 0.012 | 0.021 | 0.05 | -0.029 | 0.012 | 0.384 (active) | -0.135 | 0.008 | -0.008 | 0.164 | 0.016 | 0.005 | 0.002 | 0 | 0.045 | -0.164 | 0 | -0.06 | 0.005
12 | EIF1 (UniProt P41567) | 0.013 | -0.014 | -0.053 | 0.053 | 0.023 | -0.05 | 0.009 | 0.084 | -0.02 | -0.042 | -0.033 | 0.084 | -0.039 | -0.013 | -0.02 | -0.017 | -0.032 | -0.006 | 0.005 | -0.247 (active)
13 | EEF1AKNMT (UniProt Q8N6R0) | -0.007 | 0.041 | 0.008 | -0.08 | -0.026 | 0.053 | -0.026 | -0.031 | -0.017 | 0.008 | 0.009 | -0.102 | 0.051 | -0.012 | -0.015 | 0.005 | 0.076 | -0.02 | 0.027 | -0.031
14 | EDARADD (UniProt Q8WWZ3) | -0.066 | 0.02 | 0.255 (active) | -0.023 | -0.006 | -0.011 | -0.14 | 0.057 | 0.04 | -0.074 | -0.015 | -0.003 | 0.019 | 0.009 | -0.068 | 0.013 | -0.072 | -0.075 | 0.027 | 0.043
15 | DVL2 (UniProt O14641) | 0.067 | -0.172 | 0.119 | -0.033 | 0 | 0.007 | 0.011 | -0.003 | 0.018 | -0.055 | 0.002 | -0.079 | -0.039 | 0.028 | -0.027 | -0.018 | -0.036 | 0.003 | -0.069 | 0.006
16 | EDC4 (UniProt Q6P2E9) | 0.053 | 0.004 | 0.026 | -0.013 | -0.015 | 0.015 | -0.055 | 0.001 | 0.011 | 0.011 | -0.012 | -0.14 | 0.015 | -0.008 | -0.034 | 0.009 | -0.116 | 0.021 | 0.021 | -0.017
